An excerpt weighted towards active compounds, which were near 1.5% of everything screened.
RAD54 branch: RAD54 (human) branch migration inhibition; Q92698; RAD54 Holliday junction branch migration, FAM/BHQ fluorescence; inhibition, % at 10.4 µM; 360,000 tested, 0.14% active; AID 602329;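 active = mean normalized replicate activity at least 40 and at least half of replicates scoring 40 or more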;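 note: 0% = median of neutral control wells and 100% = median of positive control wells; inhibitors cause a drop in the FAM fluorescence signal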
RAD52 anneal inh: RAD52 (human) annealing inhibition | inhibition, % at 18.7 µM | P43351 | recombinant RAD52 DNA annealing, FRET fluorescence | 360,000 tested, 0.46% active;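 active = every replicate showing at least 50% inhibition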
Target sequence (P43351 whole entry, looked up): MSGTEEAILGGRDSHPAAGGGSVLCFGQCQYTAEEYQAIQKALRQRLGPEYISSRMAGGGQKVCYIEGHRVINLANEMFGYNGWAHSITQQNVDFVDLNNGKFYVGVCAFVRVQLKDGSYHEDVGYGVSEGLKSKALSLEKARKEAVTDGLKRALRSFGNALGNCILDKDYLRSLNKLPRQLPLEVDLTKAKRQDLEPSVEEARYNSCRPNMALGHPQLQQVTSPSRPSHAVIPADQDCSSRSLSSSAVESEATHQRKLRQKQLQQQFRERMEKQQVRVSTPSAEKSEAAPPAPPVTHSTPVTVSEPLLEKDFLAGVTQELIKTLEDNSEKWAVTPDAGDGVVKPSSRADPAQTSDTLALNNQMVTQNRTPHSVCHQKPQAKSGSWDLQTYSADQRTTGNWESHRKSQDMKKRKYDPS
F508del corr: correctors of CFTR F508del function in bronchial epithelial cells; 350,000 tested, 0.36% active; activity (quench increase), % at 7.58 µM; AID 720511; CFBE cells, YFP halide quenching; stimulated with forskolin plus potentiator P3; % fluorescence drop versus neutral controls;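 active = mean added fluorescence quench of at least 8% versus neutral control, with both replicates also reaching 8%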;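 note: cells transiently co-express mutant CFTR-F508del with the halide-sensitive YFP; corrector assay measuring rescue of mutant channel to the surface after 24 h compound exposure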
PvdQ inh: blocks Pseudomonas aeruginosa PvdQ acylase activity. purified PvdQ acylase, fluorescence plate reader. inhibition, % at 10 µM. 340,000 tested, 0.063% active; in the data active = inhibition above about 30%, passing the limit was not always enough;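 note: 0% = vehicle neutral wells and 100% = reference inhibitor wells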
N-glyco inh: blocks N-linked glycosylation in D54 reporter cells; D54 ERlucT glycosylation luciferase reporter, 24 h; percent of 100 nM tunicamycin response; reporter increase, % at 12.5 µM; 360,000 tested, 0.23% active;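 active = mean luciferase reporter signal, scaled so untreated is 0 and the glycosylation-blocking control 100, at or above a set limit in every replicate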;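 note: luciferase carries N-glycosylation sites so blocking glycosylation raises the light; 0% = median of neutral control wells and 100% = median of 100 nM tunicamycin wells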
dFosB act: activators of mouse delta FosB homodimer; purified delta FosB, TAMRA-CDK5 oligo fluorescence polarization; percent of positive-control signal above neutral wells; activation, % at 25 µM; 340,000 tested, 0.99% active;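 active = mean activation above about 17%, with every replicate also reaching it, limit read from the data, passing the limit was not always enough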
* hit, by the source's call; . = no result shown; ! = a repeat was not active.

SMILES	RAD54 branch	RAD52 anneal inh	F508del corr	PvdQ inh	N-glyco inh	dFosB act
CCOC(=O)c1cnc(-c2cccc(OC)c2)[nH]c1=O	1.2	.	.	-10.4	2.4	-2.1
COc1ccc2c(c1)C(O)C(CO)C(C(=O)O)C2 (stereo unspecified)	.	-14.2	10.5*	3.7	1.4	5.7
C[C@@H]1CN([C@@H](C)CO)C(=O)c2cc(NC(=O)CCN3CCOCC3)ccc2O[C@H]1CN(C)Cc1ccccc1	1.3	0.6	1.9	.	.	.
C[C@H](O)C#Cc1ccc([C@H]2[C@@H](CO)N3CCCCN(C(=O)c4ccc5c(c4)OCO5)C[C@H]23)cc1	3.3	-3.6	-3.1	.	.	.
Cc1ccc(S(=O)(=O)Nc2ccccc2N2CCCCC2)cc1	3.4	1.1	0.5	-15.8	-8.1	-2.8
NS(=O)(=O)c1cc(C2(O)NC(=O)c3ccccc32)ccc1Cl (stereo unspecified)	1.3	-3.1	11.1*	-7.5	2.3	-4.8
COc1ccc2c3c([nH]c2c1)[C@@H](CO)N(C(=O)NC(C)C)CC31CCN(Cc2ccc(F)cc2)CC1	.	9.7	0.0	.	.	.
CC[C@@]1(c2ccccc2OC)ON(c2ccccc2C(F)(F)F)C1=O	2.6	0.6	1.5	-13.7	43.1*	2.7
O=C(C[C@H]1C[C@@H]2c3cc(NC(=O)C4CCOCC4)ccc3O[C@@H]2[C@H](CO)O1)NCc1cccc(F)c1	-0.4	7.5	-1.2	.	.	.
CO[C@H]1CC[C@@H]2CCN(C)C(=O)[C@@H](C)[C@@H](OC)CN(C)C(=O)c3cccc(C#N)c3OC[C@@H]1O2	8.7	-1.9	-2.6	.	.	.
CN(C)CC(=O)N[C@@H]1C=C[C@H](CC(=O)NCCN2CCCCC2)O[C@@H]1CO	4.2	-3.4	0.1	.	.	.
S=C(NCc1ccc2c(c1)OCO2)Nc1ccc2nsnc2c1	-12.2	-17.5	-1.1	40.7*	3.3	1.6
Nc1nc(N)c2cc(Sc3ccc4ccccc4c3)ccc2n1	8.8	-3.2	-2.1	.	-7.4	.
Cc1noc(C)c1NC(=O)N(C)C[C@@H]1Oc2ccc(NC(=O)c3ccncc3)cc2CC(=O)N([C@@H](C)CO)C[C@H]1C	-9.8	-3.8	-0.8	.	.	.
COc1ccc(/C=N/Nc2cc(C)nc3ccc(OC)cc23)c(OC)c1	94.7*	88.0*	-14.4	4.4	-23.2	-113.8
Oc1[nH]c(N=C2N=c3ccccc3=N2)c2ccccc12	-5.3	-157.3	-7.8	-16.8	117.3*	6.2
C[C@@H]1CCCCO[C@H](CN(C)Cc2ccc(C(=O)Nc3ccccc3N)cc2)[C@@H](C)CN([C@H](C)CO)C(=O)c2cc(NS(=O)(=O)c3ccc(F)cc3)ccc2O1	2.3	58.8*	2.9	.	.	.
C[C@H](CO)N1C[C@H](C)[C@H](CN(C)C(=O)NC2CCCC2)Oc2cc(C#Cc3ccc(F)cc3)ccc2S1(=O)=O	-3.6	-11.1	9.7*	.	.	.
O=C(NCCCN1CCOCC1)c1cc(S(=O)(=O)N2CCOCC2)c(Cl)cc1Cl	7.7	-8.9	9.0*	0.4	0.4	-3.3
Cc1ccc2sc(N(CCCN(C)C)C(=O)c3ccc(S(=O)(=O)N(C)C)cc3)nc2c1C	.	12.1	0.7	-9.0	-2.5	-9.5
COc1ccc(NC(=O)N2[C@@H]3CNC[C@H]2C3c2ccc(-c3ccccc3C)cc2)cc1 (stereo partly specified)	.	64.2*!	-2.7	.	.	.
COc1ccc(NC(=O)c2cc(-c3ccccc3O)n[nH]2)cc1Cl	-5.6	-7.1	2.0	-15.4	0.4	25.5*
Cc1nn(S(=O)(=O)c2ccc(Cl)cc2)c(C)c1Sc1ccc([N+](=O)[O-])cc1	-5.6	-7.5	14.9*	1.8	-2.0	-5.4
NS(=O)(=O)c1ccc(NC(=O)COc2ncnc3c2cnn3-c2ccccc2)cc1	-11.5	-46.1	3.1	-2.5	-0.8	21.2*
Cc1ccc(OCC(=O)Nc2ccc3c(c2)ncn3C)cc1	-7.4	-1.4	22.0*	-1.1	2.0	-1.6
O=S(=O)(c1ccccc1F)N1C[C@@H]2N[C@H](C1)C2c1ccc(/C=C/c2ccccc2)cc1 (stereo partly specified)	.	74.2*!	-3.6	.	.	.
C[C@H]1CN([C@@H](C)CO)C(=O)CCCn2cc(nn2)CO[C@H]1CN(C)C(=O)Nc1cccc(Oc2ccccn2)c1	.	.	-1.3	.	.	.
Cc1ccc(S(=O)(=O)N(C)C[C@H]2Oc3c(NS(=O)(=O)c4ccccc4)cccc3C(=O)N([C@H](C)CO)C[C@@H]2C)cc1	-1.3	-2.2	-2.5	.	.	.

Compound activity as filed in PubChem BioAssay.
